# Assay outcomes (PubChem BioAssay)
# BRCA1 expr up – qHTS Assay to Identify Small Molecule Activators of BRCA1 Expression. hit rate 1.1% among 380,000. Potency, µM (top dose mostly 46.1 µM), without a hit: at the highest dose activation, actives largely listed as activators. MCF7-BRCA1-FFLuc reporter, luminescence, 48 h; response scale: scaled: vehicle 0%, 10 µM genistein 100%; note: potency is the fitted concentration of half-maximal effect; nearly all actives have a fitted effect of over 80% in size
#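 Compounds are tested at multiple concentrations on MCF7 BRCA1-luciferase reporter cells seeded at 2000 per well; after 48 h, a single luminescence end-point is taken and curves fitted to the normalized data.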
# TSHR antagonist – Antagonists of the Thyroid Stimulating Hormone Receptor: HTS campaign | Thyrotropin receptor (Homo sapiens), P16473 | TSHR-expressing cells, TSH-stimulated cAMP HTRF, 2 h; hits give low values | activity change, negative = inhibition, % at 11.5 µM | hit rate 0.2% among 330,000 | AID 504810, 2011;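 active = activity change below a set negative limit, meaning inhibition stronger than a set level, cut at about -70% in these data; inconclusive = activity change between two set negative limits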; note: % is set by controls: 0 for no effect and ±100 for the full control effect
# Target sequence (P16473 whole entry, looked up): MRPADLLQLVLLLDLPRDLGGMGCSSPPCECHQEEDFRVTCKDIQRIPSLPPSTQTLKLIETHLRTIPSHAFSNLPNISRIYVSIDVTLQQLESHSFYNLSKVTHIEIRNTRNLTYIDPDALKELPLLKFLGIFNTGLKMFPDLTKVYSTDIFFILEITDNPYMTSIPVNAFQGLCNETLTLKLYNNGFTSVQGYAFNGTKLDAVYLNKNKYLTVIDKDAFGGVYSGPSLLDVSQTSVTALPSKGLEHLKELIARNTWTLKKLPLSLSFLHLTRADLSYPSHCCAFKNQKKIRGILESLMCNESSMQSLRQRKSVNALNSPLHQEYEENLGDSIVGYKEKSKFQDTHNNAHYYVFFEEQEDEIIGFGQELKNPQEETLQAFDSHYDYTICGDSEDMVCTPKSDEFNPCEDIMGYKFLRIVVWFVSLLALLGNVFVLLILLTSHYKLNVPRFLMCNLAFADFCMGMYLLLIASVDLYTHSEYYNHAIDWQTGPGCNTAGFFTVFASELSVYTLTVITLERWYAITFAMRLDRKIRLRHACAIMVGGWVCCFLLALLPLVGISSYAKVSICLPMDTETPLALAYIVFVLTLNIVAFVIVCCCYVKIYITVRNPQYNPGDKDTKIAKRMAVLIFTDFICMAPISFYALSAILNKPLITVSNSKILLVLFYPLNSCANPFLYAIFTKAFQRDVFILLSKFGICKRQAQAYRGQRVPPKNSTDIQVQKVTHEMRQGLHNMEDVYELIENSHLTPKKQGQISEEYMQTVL
#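 TSHR-expressing cells, 200/well, pre-treated with compound, then stimulated with EC80 TSH (4nM final) for 2 hours at 37 deg C. cAMP measured by competitive HTRF: anti-cAMP cryptate antibody in lysis buffer plus cAMP-d2, read after 30 minutes at room temperature.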
# Anesthetic bind – qHTS Assay for Identification of Novel General Anesthetics; Ferritin light chain (Equus caballus), P02791; apoferritin/1-aminoanthracene competitive binding, fluorescence; Potency, µM (highest dose often 77.5 µM), without a hit: at the highest dose activity change, negative = displacement, usual class: inhibitors; hit rate 0.074% among 350,000; AID 485281, 2010; note: potency is the fitted concentration of half-maximal effect; % is set by controls: 0 for no effect and ±100 for the full control effect; nearly all actives have a fitted effect of over 20% in size
#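 Probe: 1-aminoanthracene (50% saturated, PBS). Protein: horse-spleen apoferritin, 10 uM. Incubation: 10 min, room temperature. Detection: 380 nm excitation, 535 nm emission. Analysis: normalized response, four-parameter Hill.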
# TSG101-PTAP inh – qHTS Assay for Iinhibitors of HIV-1 Budding by Blocking the Interaction of PTAP/TSG101 | Fluorescence polarization, FITC-PTAP peptide / Tsg101 binding | Potency, µM (doses to about 115 µM), inactives show at the top dose activity change, negative = inhibition, usual class: inhibitors | 340,000 tested, under 10 active | AID 493005, 2010; active = well fitted inhibition curve with a large enough effect in the main read-out, with a control signal flat, not every such curve was filed as active; inconclusive = small, poorly fitted or top-dose-only effect, or effect the other way, or a change in a side signal; inactive = no such curve, though single readings can be large or run the other way; note: potency is the fitted concentration of half-maximal effect; % of control where 0% means no effect
#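 Compounds were pin-transferred onto Tsg101 binding domain (10 uM final) in HEPES pH 7.5 buffer, then FITC-PTAP peptide was added at 50 nM final. After 20 min at RT, polarization reported peptide displacement across a qHTS concentration series.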
# S-ASM inh – Inhibitors of Secretory Acid Sphingomyelinase (S-ASM): qHTS. placental ASM, HMU-PC fluorogenic substrate, 60 min. Potency, µM (doses to about 57.5 µM), for the others: at the highest dose activity change, negative = inhibition, usual class: inhibitors. AID 504937, 2011. hit rate 0.006% among 340,000; note: potency is the fitted concentration of half-maximal effect
#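 HMU-PC0 cleavage (9 uM final) by human placental ASM, 60 min at 37 °C following 10 min compound exposure at RT; stopped at pH 10, fluorescence Ex 386/Em 447 nm.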
# The depositor's hits bear a star; i = inactive; ? = inconclusive; / = no result given. Only some compounds are listed: those with a hit (about 1.2% of all), similar ones and a draw of the others. Unless noted, calls come from the whole dose curve; as a rule, active = well fitted curve in the direction sought with a large enough effect; inconclusive = small, poorly fitted or top-dose-only effect, or another doubt; inactive = no such curve, though single readings can be large; an effect the other way counts as inactive or inconclusive.
SMILES,BRCA1 expr up,TSHR antagonist,Anesthetic bind,TSG101-PTAP inh,S-ASM inh
COC(=O)c1ccc(OCC(=O)c2ccccc2)cc1,11µM*,-3,-24%,-3%,0%
COc1ccc(-c2ccc(OC)c(C3C4C=CCCC4(C)C(=O)N3Cc3ccccc3)c2)cc1 (stereo not given),/,/,6%,/,/
CCCCn1cnc2c(=O)[nH]c(N)nc21,-7%,/,/,/,/
O=C(Cc1ccc(F)cc1)c1ccc(O)cc1O,13µM*,-8,?,-2%,-8%
c1ccc(Cn2c(-c3ccco3)nc3nc4ccccc4nc32)cc1,?,-15,87%,-5%,i
Cc1ccccc1CNC(=O)Cc1cccs1,13µM*,-1,-5%,-5%,3%
COc1ccc(-c2csc(Nc3ncccc3C)n2)cc1OC,2.8µM*,10,-5%,1%,-8%
COc1ccccc1-c1nn2c(-c3ccco3)nnc2s1,7.9µM*,-11,?,-2%,-1%
O=C(CNCc1ccccc1Cl)Nc1ccc2c(c1)OCCO2,10µM*,3,-13%,-2%,7%
Cc1nc(-c2ccccc2)nn1-c1ccc([N+](=O)[O-])cc1,5µM*,/,/,0%,-4%
CCNc1nc(C#N)nc(N2CCOCC2)n1,-15%,/,/,/,/
COc1ccc(CCNC(=O)c2cccc3c2C(=O)N(C2CCCCC2)C3)cc1OC,-17%,-78*,-22%,-6%,-1%
O=S(=O)(c1ccc(C(F)(F)F)cc1)N1CCN(c2nc(-c3cccs3)nc3ccccc23)CC1,0%,/,/,/,/
Cc1cc(C)cc(OC(=O)c2cc(-c3ccc(Cl)cc3)on2)c1,0%,/,2%,/,/
CC(=O)Oc1ccc2cc(-c3nc4c(s3)CCc3ccccc3-4)c(=O)oc2c1,10%,/,/,/,/
Cc1ccc2c(CN3CCC(C)CC3)cc(=O)oc2c1,3.2µM*,16,?,1%,0%
CC(C)Oc1cccc(C(=O)NC(=S)Nc2ccccc2)c1,13µM*,-21,4%,0%,-3%
CC(=O)O/N=C(\N)c1ccc(-c2csnn2)cc1,11µM*,4,-6%,-1%,-3%
CCSc1nnc(NC(=O)/C=C/c2ccco2)s1,16%,-5,-4%,-1%,-2%
O=C(NNC(=S)Nc1ccccc1Cl)c1ccccc1,13µM*,3,-5%,0%,-1%
O=C(NCCS(=O)(=O)N1CCN(c2ccccc2)CC1)C1CC(=O)N(c2ccccc2)C1 (stereo not given),-12%,-135*,-1%,0%,-2%
CC(C)(CCCCCCCCCCC(C)(C)CC(=O)O)CC(=O)O,/,/,-1%,/,/
COc1ccc2c(-c3cc4ccc(OCc5ccc(F)cc5)cc4oc3=O)cc(=O)oc2c1,-9%,-5,0%,2%,4%
N#Cc1ccccc1-c1csc(N2CCC(C(N)=O)CC2)n1,/,17,/,/,/
CC(C)(C=O)C1=CC(=O)c2ccccc2C1=O,-75%,-87*,-3%,-4%,0%
SMILES,BRCA1 expr up,TSHR antagonist,Anesthetic bind,TSG101-PTAP inh,S-ASM inh
O=C(NCc1ccco1)c1cc(-c2cccc(Cl)c2)on1,?,-9,?,-7%,3%
CCCCN(CCCC)c1ccc(C=Nc2ccc(/C=C/c3ccnc4ccccc34)cc2)cc1C,-5%,/,/,/,/
COC1CCN(C(=O)c2cc(COc3cc(C)ccc3C)on2)CC1,64%,/,/,/,/
Cc1ccc(-c2csc(NC(=O)c3ccc(Br)cc3)c2C(=O)O)cc1,2µM*,-14,0%,-2%,3%
O=C(Cc1cccs1)Nc1ccc(F)c(F)c1,31%,-1,-10%,0%,-1%
c1ccc(SCc2nc3ccccc3[nH]2)cc1,?,-4,?,-10%,1%
Nc1ccc(-c2nnn(Cc3ccccc3F)n2)cc1,11µM*,31,-21%,-2%,3%
